Records with an inconclusive call do not appear. Where a call stands in place of a potency, no number is given. Activity calls are given as the source filed them. Calls come from the whole dose curve; as a rule, active = well fitted cell-killing curve with a large enough effect; inconclusive = small, poorly fitted or top-dose-only effect; inactive = flat fitted curve, though single readings scatter.

The nature of this experiment: Cell Viability - LYMP1-002 - Assay at 40 hr (AID 994). Note: nearly all actives have a fitted effect of over 60% in size. To be noted: LYMP1-002 lymphoblastoid cell viability; series mostly up to 92.2 µM. From the text:
NIH Chemical Genomics Center [NCGC]
NIH Molecular Libraries Screening Centers Network [MLSCN]
National Institutes of Environmental Health Sciences [NIEHS]
National Toxicology Program [NTP]
We have developed a 1536-well cell-based assay for quantitative high throughput screening (qHTS) against a number of cell lines to determine in vitro cytotoxicity of small molecules. This particular assay uses a human lymphoblastoid cell line (LYMP1-002) purchased from Coriell Institute for Medical Research.
NCGC Assay Protocol Summary:
The CellTiter-Glo luminescent cell viability assay (Promega) is a homogeneous method to measure the number of viable cells in culture. The end point readout of this assay is based on quantitation of intracellular ATP, an indicator of metabolic activity, using the luciferase reaction. Luciferase catalyzes the oxidation of beetle Luciferin to oxyluciferin and light in the presence of ATP. The luminescent signal is proportional to amount of ATP present.
Using the CellTiter-Glo luminescent cell viability assay, the amount of cellular ATP was measured in the lymphoblastoid cell line with complete culture medium following compound treatment for 40 hours. The assay was performed in opaque white Kalypsys 1536-well plates. In the screen, tetraoctylammonium bromide was used as positive control. Library compounds were measured for their ability to cause acute toxicity in the cell line, as reflected by a decrease in intracellular ATP levels, in a concentration-dependent manner. […] AC50 values were determined from concentration-response data modeled with the standard Hill equation.
qHTS protocol for CellTiter Glo lymphoblastoid cellular assay
[Step] [Parameter] [Value] [Description]
1. Reagent; 5 uL; 2500 lymphoblastoid cells/well
2. Time; 5 hr; 37 C incubation
4. Controls; 23 nL; Tetraoctylammonium bromide 6.4pM to 92 uM
5. Time; 40 hr; 37 C incubation
6. Reagent; 5 uL; CellTiter Glo reagent
7. Time; 30 min; Room Temperature
8. Detection; Luminescence; Viewlux plate reader
Keywords: cell viability, cytotoxicity, lymphoblastoid cell line, luminescence, NTPHTS, NTPHTS_NCGC, NIEHS, DSSTox, MLSMR, MLSCN, NIH Roadmap, qHTS, NCGC
Take `CC/C=C1/OC(=O)c2ccccc21`: the Potency result was “inactive”. The same measure for `NC(=O)CCCCC(N)=O`: “inactive”; for `CC1(N)CCC(C(C)(C)N)CC1` (stereo not given): “inactive”. Regarding `Nc1cccc(O)c1`, the Potency entry is “inactive”. The same measure for `CC(=O)c1ccccn1`: “inactive”. The same measure for `Nc1cccc2c(=O)[nH][nH]c(=O)c12`: “inactive”. The same measure for `O=[N+]([O-])c1ccc(NCCO)c(OCCO)c1`: “inactive”. Consider `Cc1cccc2cccnc12`, for which the Potency entry was “inactive”. On to `CCN(Cc1ccccc1)c1ccccc1`, for which the Potency result was “inactive”.

Consider `O=C(Cl)c1c(Cl)cccc1Cl`, for which the Potency result is “inactive”. The same measure for `Cc1cccc(Br)c1`: “inactive”; for `Cc1nc2ccc(Cl)cc2[nH]1`: “inactive”. The same measure for `O=C(O[C@@H](C(=O)O)[C@@H](OC(=O)c1ccccc1)C(=O)O)c1ccccc1`: “inactive”; for `COc1cccc(N)c1`: “inactive”; for `O=[N+]([O-])c1cccc(Cl)c1`: “inactive”.

As to `C[C@@H]1O[C@@H](O[C@@H]2[C@@H](O)[C@H](OCCc3ccc(O)c(O)c3)O[C@H](CO[C@@H]3O[C@H](CO)[C@@H](O)[C@H](O)[C@H]3O)[C@H]2OC(=O)/C=C/c2ccc(O)c(O)c2)[C@H](O)[C@H](O)[C@H]1O`, the Potency entry is “inactive”.

On to `O=C(O)c1ccc(CO)o1`, for which the Potency result was “inactive”.

In the case of `Nc1c(Cl)cc(Cl)cc1Cl`, the Potency entry was “inactive”.

Consider `CCCCC(CC)CO` (stereo not given), for which the Potency result is “inactive”. Consider `Nc1cc([N+](=O)[O-])ccc1C(=O)O`, for which the Potency entry was “inactive”.

On to `CC(=O)Nc1ccccc1C`, for which the Potency result is “inactive”. The same measure for `CC(=O)OC(C)=O`: “inactive”; for `O=C(Cl)c1cccc([N+](=O)[O-])c1`: “inactive”; for `C=CC(=O)OCCCC`: “inactive”. Turning to `CC(=O)OCc1ccco1`, the Potency result is “inactive”. Under `CCCCC/C=C/C=C/C=O` stands “inactive”; under `S=C([S-])NCCNC(=S)[S-].[Zn+2]`, “inactive”; under `CO[Si](CCCNCCC[Si](OC)(OC)OC)(OC)OC`, “inactive”. Under `C1CCOC1` stands “inactive”. As to `CC(C)(C)c1ccc(OCC2CO2)cc1` (stereo not given), the Potency result is “inactive”. The same measure for `Cc1ccc([N+](=O)[O-])c(N)c1`: “inactive”. Turning to `COC(=O)CCCC(=O)OC`, the Potency entry was “inactive”. The same measure for `c1ccc2c(c1)ccc1ncccc12`: “inactive”; for `CCCCCCCN`: “inactive”; for `C=CCCCCCCC=C`: “inactive”. Under `CCCCCCCCC/C=C/CC1CC(=O)OC1=O` (stereo not given) stands “inactive”; under `Nc1ccc([N+](=O)[O-])c(N)c1`, “inactive”; under `CSc1ccc(C=O)cc1`, “inactive”.

With `Nc1ccc(F)cc1F`, the Potency result was “inactive”. The same measure for `CC(=O)c1cc(C)oc1C`: “inactive”.

(Values after PubChem BioAssay (NCATS).)
